# High-throughput results from PubChem BioAssay.
# ALDH1A1 block: inhibitors of human aldehyde dehydrogenase 1A1; P00352; Purified ALDH1A1, NADH fluorescence, propionaldehyde substrate; Potency, µM (series often up to 75.3 µM), for the others: at the highest dose activity, negative = inhibition, most hits filed as inhibitors; 220,000 compounds, 7.3% hits; AID 1030; active means well fitted inhibition curve with a large enough effect, not every such curve was filed as active; inconclusive means small, poorly fitted or top-dose-only effect, or another doubt; inactive means no such curve, though single readings can be large or run the other way;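 further: potency means the concentration at half of the fitted maximal effect; plate controls were no enzyme wells and a reference inhibitor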
# Target sequence (P00352 whole entry, looked up): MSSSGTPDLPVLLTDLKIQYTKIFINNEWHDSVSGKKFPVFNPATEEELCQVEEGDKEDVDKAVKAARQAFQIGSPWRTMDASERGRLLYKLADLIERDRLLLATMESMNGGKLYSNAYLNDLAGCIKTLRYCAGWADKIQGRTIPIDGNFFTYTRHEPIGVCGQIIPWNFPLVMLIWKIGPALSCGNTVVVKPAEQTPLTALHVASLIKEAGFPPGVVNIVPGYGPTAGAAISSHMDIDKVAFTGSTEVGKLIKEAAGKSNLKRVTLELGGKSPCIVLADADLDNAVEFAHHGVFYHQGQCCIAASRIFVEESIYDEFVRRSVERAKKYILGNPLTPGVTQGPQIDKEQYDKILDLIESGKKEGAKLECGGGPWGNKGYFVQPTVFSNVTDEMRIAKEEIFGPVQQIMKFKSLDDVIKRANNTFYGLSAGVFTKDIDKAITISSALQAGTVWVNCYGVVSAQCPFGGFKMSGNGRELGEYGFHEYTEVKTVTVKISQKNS
# RGS12 GoLoco inh: inhibitors of human Gai1-RGS12 GoLoco interaction (red fluorophore). P63096. Gai1:RGS12 GoLoco peptide FP, rhodamine, 10 min. Potency, µM (highest dose often 61.6 µM), for the others: at the highest dose activity, negative = inhibition, usual class: inhibitors. 230,000 compounds, 0.44% hits. AID 880; active means well fitted inhibition curve with a large enough effect, not every such curve was filed as active; inactive means no such curve, though single readings can be large or run the other way; further: potency means the concentration at half of the fitted maximal effect; nearly all actives have a fitted effect of over 30% in size
# NPSR antag: antagonists of human neuropeptide S receptor cAMP signaling; Q6W5P4; CHO-NPSR cells, cAMP TR-FRET, antagonist mode; Potency, µM (highest dose often 38.3 µM), without a hit: at the highest dose activity change, negative = inhibition, usual class: inhibitors; 220,000 compounds, 1% hits; AID 1461; further: potency means the concentration at half of the fitted maximal effect; nearly all actives have a fitted effect of over 50% in size
# FBPA coupling cs: inhibits coupling enzyme system, counter-screen for aldolase hits | activity change, negative = inhibition, % at 58.2 µM, hits read low | coupling enzyme system counterscreen, AmpLite Red fluorescence | 290,000 compounds, 0.67% hits; in the data active means activity change below about -30%
#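 Coupling enzymes only (glyceraldehyde-3-phosphate) + compound, at 57.5 uM final, 10 min RT; add substrate/coupling/AmpLite Red mix, 20 min RT; fluorescence ex 525/em 598 nm. Actives flag coupling-system interference.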
# Sfp inh: blocks B. subtilis Sfp PPTase activity; Biochemical Sfp PPTase activity, qHTS; Potency, µM, for inactives: largest response in the series, negative = inhibition, most hits filed as inhibitors; 310,000 compounds, 3.5% hits;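 further: the enzyme is Sfp with the accession as filed and its product quenches rhodamine fluorescence; potency means the concentration at half of the fitted maximal effect; 0% = enzyme reaction without inhibitor and -100% = no enzyme wells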
#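 Sfp 15 nM + cpd, 15 min RT; start w/ rhodamine-CoA 5 uM, BHQ-2-YbbR 12.5 uM (final); 50 mM Hepes pH 7.6, 10 mM MgCl2, 0.01% NP-40, 0.01% BSA; read 525/598 nm at 0 and 30 min.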
# KDM4E inh: blocks human JMJD2E demethylase activity. AID 2147. Potency, µM (series often up to 57.1 µM), without a hit: top-dose activity change, negative = inhibition, usual class: inhibitors. 230,000 compounds, 1.6% hits. B2RXH2. JMJD2E catalytic domain, FDH-coupled NADH fluorescence (FDH is formaldehyde dehydrogenase);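 further: potency means the concentration at half of the fitted maximal effect; 0% = wells with enzyme and -100% = buffer wells without enzyme; nearly all actives have a fitted effect of over 50% in size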
# * hit, by the source's call; u = inconclusive; x = no result shown; ! = a repeat was not active; [ ] = another dose, or the depositor's remark. In the library only some 8.5% were active in any assay of this set; here they are far more common. Unless noted, the call rests on the fitted dose curve; in most records, active means well fitted curve in the direction sought with a large enough effect; inconclusive means small, poorly fitted or top-dose-only effect, or another doubt; inactive means no such curve, though single readings can be large; an effect the other way counts as inactive or inconclusive. Unless noted, on the % scale 0 is the no-effect control and ±100 the full control effect.
SMILES,ALDH1A1 block,RGS12 GoLoco inh,NPSR antag,FBPA coupling cs,Sfp inh,KDM4E inh
Cc1ccc(OCCC(=O)OCC(=O)Nc2cc(S(=O)(=O)N(C)C)ccc2C)cc1,4µM*,8%,2%,-1,23%,-5%
COc1cc(OC)c(C2C(C#N)=C(C)NC(C)=C2C#N)c(C(=O)O)c1,x,6%,-14%,4,-2%,u
CC(C)C(NC(=O)Nc1ccccc1)C(=O)Nc1cccc(S(=O)(=O)N(C)C)c1 (stereo not drawn),x,x,x,0,4%,x
O=C1C=C(N2CCCCCC2)C2(CCCCC2)O1,8.9µM*,6%,-7%,-1,23%,9%
O=C(Nc1ccccc1)c1sc2cc(C(F)(F)F)cnc2c1-c1cccs1,u,5%,10µM*,0,1%,u
CCOc1cc(N2CCOCC2)c(OCC)cc1NC(C)C(=O)N1CCN(CC)CC1 (stereo not drawn),22µM*,-18%,-16%,-43*,35µM*,27%
O=C(CC(c1ccccc1)c1cc(Cl)ccc1O)NCCCN1CCOCC1 (stereo not drawn),x,x,x,0,4%,x
CCOC(=O)c1nnn(-c2nonc2N)c1CN1CCCC1,x,x,x,1,11%,x
COc1ccccc1Nc1nc(-c2cccc([N+](=O)[O-])c2)cs1,x,3%,-8%,-8,11µM*,-6%
Cn1ccnc1C(=O)c1cc(SCC(=O)NCc2ccccc2)nc2ccccc12,-16%,1%,-5%,5,40µM*,-10%
O=C(Nc1ccc2c(c1)OCO2)C(c1ccc(Cl)cc1)N1CCN(C(=O)c2ccco2)CC1 (stereo not drawn),-12%,9%,u,0,-1%,6%
O=C(/C=C/c1ccco1)Nc1cc(Cl)ccc1C(=O)O,u,-11%,-38%,-11,56µM*,1%
O=C(OCn1nnc2ccccc2c1=O)C1CCCCC1,16µM*,-11%,-4%[46.1 µM],5,-13%,-21%
CN(CC(=O)NCCc1ccc(S(N)(=O)=O)cc1)S(=O)(=O)c1cccc2nsnc12,x,x,x,-1,7%,x
O=C(Nc1ccc(S(=O)(=O)N2CCCc3ccccc32)cc1)C1CCCO1 (stereo not drawn),-8%,7%,0%[46.1 µM],-3,2%,-4%
Cn1c(C(=O)N2CCCC2)cc2c(=O)n(C)c3ccccc3c21,-2%,4%,-6%[46.1 µM],5,12%,-17%
O=C(Nc1nc(-c2ccc3ccccc3c2)cs1)C1CCN(S(=O)(=O)c2cccs2)CC1,-8%,9%,4%,0,-12%,18µM*
O=C(Cn1nc2n(c1=O)-c1ccccc1SC2)N/N=C/c1ccncc1,x,9%,7%,0,14%,10%
c1ccc(OCc2nc(-c3cccs3)no2)cc1,-1%,0%,-9%[46.1 µM],-1,3%,1%
CCCCCn1c(=N)n(CC(O)COc2ccccc2OC)c2ccccc21 (stereo not drawn),6%,0%,-9%,-7,25µM*!,-6%
CCNc1ccc(Br)cc(C(=O)/C=C/c2ccc(Cl)cc2Cl)c1=O,u,102%,-17%[46.1 µM],-12,22µM*,-17%
COc1cc([N+](=O)[O-])ccc1NC(=O)C[n+]1ccccc1,14µM*,6%,27%,0,10%,4%
O=C(N1CCCCC1)N1CCN(S(=O)(=O)c2ccccc2)CC1,x,x,x,1,11%,x
O=C(CN1CCOCC1)Nc1nc2cc([N+](=O)[O-])ccc2s1,u,2%,2%,0,11%,-5%
Fc1cccc(Cl)c1Cn1nnc2c(N3CCC4(CC3)OCCO4)ncnc21,16µM*,1%,-10%[46.1 µM],1,-4%,3%
N#Cc1ccccc1-c1cncnc1NCc1cccnc1,28µM*,-2%,x,-3,u,-3%
